In PubChem BioAssay (NCATS):
Inconclusive results are not listed. Activity calls are given as the source filed them. Unless noted, calls follow the shape of the dose curve; as a rule, active = well fitted curve in the direction sought with a large enough effect; inconclusive = small, poorly fitted or top-dose-only effect, or another doubt; inactive = no such curve, though single readings can be large; an effect the other way counts as inactive or inconclusive.

Key:
[1] = qHTS Assay for Identification of Small Molecule Inducers of Hypoxia Response (AID 2120; active = well fitted curve in the direction sought with a large enough effect in the signal ratio, with a control signal flat, not every such curve was filed as active; the % refers to the signal ratio)
How it was run: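 HRE-beta-lactamase reporter in CellSensor HRE-bla ME-180 cells, 2500 cells/well in Opti-MEM with 0.5% dialyzed FBS; compounds tested as titration series, 17 h at 37 degrees C. CCF4 substrate 2.5 h at room temperature; AC50 from 460/530 nm ratio.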

[2] = qHTS for differential inhibitors of proliferation of Plasmodium falciparum line W2 (AID 1883); details: Potency: Plasmodium falciparum W2 proliferation inhibition;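 also: parasites grown with compound for 72 h before lysis and staining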; also: potency is read from the fitted curve at half-maximal effect
[3] = qHTS for differential inhibitors of proliferation of Plasmodium falciparum line HB3 (AID 1886); details: Potency: Plasmodium falciparum HB3 proliferation inhibition;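 also: parasites grown with compound for 72 h before SYBR Green readout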; also: potency is read from the fitted curve at half-maximal effect
[4] = target: Ferritin light chain (Equus caballus) (UniProt P02791); experiment: qHTS Validation Assay for Identification of Novel General Anesthetics (AID 2323); also: series mostly up to about 77 µM
Sequence of Ferritin light chain (Equus caballus) (P02791 2-175 limits assumed): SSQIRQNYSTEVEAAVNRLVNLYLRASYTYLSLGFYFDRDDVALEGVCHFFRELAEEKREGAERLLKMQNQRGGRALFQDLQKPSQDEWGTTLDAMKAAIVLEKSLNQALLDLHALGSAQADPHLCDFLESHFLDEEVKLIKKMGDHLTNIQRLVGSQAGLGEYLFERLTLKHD
How it was run: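 Competitive displacement of the profluorescent anesthetic 1-AMA (50% saturated, PBS) from 10 uM apoferritin, 10 min, room temperature. Activity is normalized 380/535 nm fluorescence; concentration-response fitted with a four-parameter Hill equation.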

[5] = target: ATP-dependent DNA helicase Q1 (Homo sapiens) (UniProt P46063); experiment: qHTS Validation Assay for Inhibitors of RecQ-Like Dna Helicase 1 (RECQ1) (AID 2353)
Sequence of ATP-dependent DNA helicase Q1 (Homo sapiens) (P46063 whole entry, looked up): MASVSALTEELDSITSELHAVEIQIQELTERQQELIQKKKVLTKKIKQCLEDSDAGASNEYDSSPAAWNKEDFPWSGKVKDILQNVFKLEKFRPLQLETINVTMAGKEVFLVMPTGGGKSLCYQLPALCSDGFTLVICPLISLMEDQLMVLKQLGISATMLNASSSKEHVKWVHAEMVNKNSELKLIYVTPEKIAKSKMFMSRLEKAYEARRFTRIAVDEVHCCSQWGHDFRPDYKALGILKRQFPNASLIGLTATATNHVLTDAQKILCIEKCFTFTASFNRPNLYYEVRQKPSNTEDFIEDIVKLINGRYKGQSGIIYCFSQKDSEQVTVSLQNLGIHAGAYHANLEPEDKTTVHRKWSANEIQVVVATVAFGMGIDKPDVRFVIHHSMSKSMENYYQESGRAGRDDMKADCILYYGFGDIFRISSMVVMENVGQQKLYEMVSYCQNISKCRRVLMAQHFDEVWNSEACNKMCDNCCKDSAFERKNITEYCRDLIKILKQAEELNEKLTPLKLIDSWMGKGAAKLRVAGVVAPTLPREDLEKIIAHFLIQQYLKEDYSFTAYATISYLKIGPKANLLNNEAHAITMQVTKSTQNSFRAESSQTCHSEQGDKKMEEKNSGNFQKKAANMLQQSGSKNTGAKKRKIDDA
How it was run: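 50 nM RECQ1T1 preincubated 15 min with compound in Tris pH 8.0 buffer with MgCl2, DTT, Tween-20 and 2.5 ug/ml poly(dI-dC); started with 200 nM TAMRA/BHQ-2 forked duplex and 2 mM ATP. Unwinding read as fluorescence (525/598 nm), two reads 2 h apart.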

[6] = Cytometric Cell-Based qHTS for Inhibitors of the mTORC1 Signaling Pathway in MEF (Tsc2-/-, p53-/-) Cells (AID 2660);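 also: percent of cells above a phospho-rpS6 to PI ratio cutoff in each well; series mostly up to about 38 µM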
How it was run: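 Immunofluorescence qHTS of rpS6 Ser235/236 phosphorylation: MEFs (Tsc2-/-, p53-/-) treated 24 h, 37 C, in DMEM + 10% FBS. Alexa-488 signal normalized to PI count, referenced to rapamycin (7.5 nM) and DMSO; PI cell number recorded for viability.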

[7] = High Content Imaging Cell-Based qHTS for Inhibitors of the mTORC1 Signaling Pathway in MEF (Tsc2-/-, p53-/-) Cells (AID 2666);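 also: percent of cells scored positive for phospho-rpS6 Ser235/236 immunostaining by imaging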
How it was run: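 Read-out: % positive cells per well, with thresholds from highest- and lowest-signal wells, based on phospho-rpS6 (Ser235/236) intensity normalized to Hoechst nuclear stain. Cells: Tsc2-/-, p53-/- MEFs carrying empty vector; compound 24 hrs, 37 degree Celsius.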

[8] = High Content Imaging Cell-Based qHTS for Inhibitors of the mTORC1 Signaling Pathway in MEF Cells (AID 2667); also: potency is read from the fitted curve at half-maximal effect
How it was run: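 MEF (Tsc2-/-, p53-/-, WT Tsc2 re-expressed); cpd 24 h, 37 °C; PFA fix; Alexa-488 anti-p-rpS6 Ser235/236, PI, Hoechst; IN Cell imaging; Hoechst/Alexa-488 intensity ratio; % active cells, thresholds set from rapamycin and DMSO wells.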

[9] = target: Ubiquitin carboxyl-terminal hydrolase 2 (Homo sapiens) (UniProt O75604); experiment: qHTS Validation Assay for Inhibitors of Ubiquitin-specific Protease USP2a Using CHOP2 as the Reporter (AID 463106)
Sequence of Ubiquitin carboxyl-terminal hydrolase 2 (Homo sapiens) (O75604 whole entry, looked up): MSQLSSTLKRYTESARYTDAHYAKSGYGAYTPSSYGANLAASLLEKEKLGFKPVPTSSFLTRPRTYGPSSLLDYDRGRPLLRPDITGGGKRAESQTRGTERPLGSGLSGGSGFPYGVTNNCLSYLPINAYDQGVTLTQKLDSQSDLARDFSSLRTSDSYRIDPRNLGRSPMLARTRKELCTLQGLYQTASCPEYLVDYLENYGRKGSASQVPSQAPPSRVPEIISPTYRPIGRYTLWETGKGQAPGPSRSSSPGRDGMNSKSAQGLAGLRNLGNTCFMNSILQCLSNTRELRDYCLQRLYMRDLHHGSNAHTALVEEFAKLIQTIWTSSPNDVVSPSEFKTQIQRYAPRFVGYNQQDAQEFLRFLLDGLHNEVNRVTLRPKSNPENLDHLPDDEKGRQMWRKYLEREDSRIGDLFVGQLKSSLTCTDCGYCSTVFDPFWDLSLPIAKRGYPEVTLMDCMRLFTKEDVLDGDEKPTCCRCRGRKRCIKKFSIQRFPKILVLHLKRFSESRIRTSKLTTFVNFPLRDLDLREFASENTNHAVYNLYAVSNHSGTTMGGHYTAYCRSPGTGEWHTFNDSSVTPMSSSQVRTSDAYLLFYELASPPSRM
How it was run: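 USP2 core (10nM final) was preincubated with compound for 30min at RT in 20mM Tris-HCl pH 8.0, 2mM CaCl2, 2mM beta-mercaptoethanol, 0.05% CHAPS. Ub-CHOP2 and reporter substrate (25nM each) were added, and fluorescence (Ex 485/Em 531nm) was read after 60min.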

[10] = target: DNA polymerase III PolC-type (Bacillus subtilis (strain 168)) (UniProt P13267); experiment: qHTS Validation Assay for the Inhibitors of DNA Replication in Gram-Positive Bacteria (AID 485295);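 also: reconstituted holoenzyme with PolC plus beta clamp SSB and primase; PicoGreen fluorescence of double-stranded DNA made on primed circular M13 template; series mostly up to about 57 µM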
Sequence of DNA polymerase III PolC-type (Bacillus subtilis (strain 168)) (P13267 whole entry, looked up): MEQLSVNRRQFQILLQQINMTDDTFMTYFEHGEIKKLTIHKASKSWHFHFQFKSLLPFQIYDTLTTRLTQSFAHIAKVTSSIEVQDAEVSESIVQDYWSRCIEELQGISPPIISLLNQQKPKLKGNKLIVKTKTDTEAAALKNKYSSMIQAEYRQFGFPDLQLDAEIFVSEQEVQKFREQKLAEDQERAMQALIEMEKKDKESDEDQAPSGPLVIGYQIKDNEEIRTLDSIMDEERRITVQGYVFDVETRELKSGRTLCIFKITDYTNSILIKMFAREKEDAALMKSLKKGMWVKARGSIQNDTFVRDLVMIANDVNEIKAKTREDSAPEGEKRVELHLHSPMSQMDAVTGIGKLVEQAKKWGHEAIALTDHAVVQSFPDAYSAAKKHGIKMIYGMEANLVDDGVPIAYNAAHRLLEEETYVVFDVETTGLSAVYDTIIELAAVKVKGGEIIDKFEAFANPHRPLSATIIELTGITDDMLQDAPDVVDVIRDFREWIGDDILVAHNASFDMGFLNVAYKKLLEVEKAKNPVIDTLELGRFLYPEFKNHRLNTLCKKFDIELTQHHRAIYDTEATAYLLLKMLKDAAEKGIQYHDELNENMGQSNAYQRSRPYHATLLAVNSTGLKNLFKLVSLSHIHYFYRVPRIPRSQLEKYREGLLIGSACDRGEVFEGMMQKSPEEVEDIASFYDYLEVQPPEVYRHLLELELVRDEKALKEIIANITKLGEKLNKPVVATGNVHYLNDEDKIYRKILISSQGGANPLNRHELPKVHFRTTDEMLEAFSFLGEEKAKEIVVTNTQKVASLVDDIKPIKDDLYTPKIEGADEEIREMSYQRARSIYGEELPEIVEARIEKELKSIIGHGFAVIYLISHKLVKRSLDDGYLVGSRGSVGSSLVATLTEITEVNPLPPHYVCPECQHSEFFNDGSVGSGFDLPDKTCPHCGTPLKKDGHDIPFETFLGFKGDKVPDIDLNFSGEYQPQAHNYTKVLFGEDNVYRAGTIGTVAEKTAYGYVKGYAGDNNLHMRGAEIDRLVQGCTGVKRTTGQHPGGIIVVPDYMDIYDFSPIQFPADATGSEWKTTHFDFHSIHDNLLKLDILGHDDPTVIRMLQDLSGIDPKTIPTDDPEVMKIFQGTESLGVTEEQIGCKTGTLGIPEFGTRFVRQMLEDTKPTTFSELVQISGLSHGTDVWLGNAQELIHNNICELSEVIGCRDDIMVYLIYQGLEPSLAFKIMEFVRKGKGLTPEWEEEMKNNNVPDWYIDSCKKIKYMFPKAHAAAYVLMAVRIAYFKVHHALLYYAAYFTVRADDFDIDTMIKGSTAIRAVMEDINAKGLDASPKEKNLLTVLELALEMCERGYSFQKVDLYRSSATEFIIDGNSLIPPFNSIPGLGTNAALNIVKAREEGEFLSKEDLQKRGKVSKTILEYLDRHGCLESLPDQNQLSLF
How it was run: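 Double-stranded DNA product detected by PicoGreen fluorescence after EDTA quench. Compound incubated with B. subtilis holoenzyme (PolC, beta subunit, SSB, primase) before substrate addition; primed replication of M13Gori with dNTPs and NTPs at room temperature; DMSO defines 0% inhibition.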

[11] = target: Tumor susceptibility gene 101 protein (Homo sapiens) (UniProt Q99816); experiment: qHTS Validation Assay for Iinhibitors of HIV-1 Budding by Blocking the Interaction of PTAP/TSG101 (AID 485342; calls by dose curve)
Sequence of Tumor susceptibility gene 101 protein (Homo sapiens) (Q99816 whole entry, looked up, the tested form may be a part): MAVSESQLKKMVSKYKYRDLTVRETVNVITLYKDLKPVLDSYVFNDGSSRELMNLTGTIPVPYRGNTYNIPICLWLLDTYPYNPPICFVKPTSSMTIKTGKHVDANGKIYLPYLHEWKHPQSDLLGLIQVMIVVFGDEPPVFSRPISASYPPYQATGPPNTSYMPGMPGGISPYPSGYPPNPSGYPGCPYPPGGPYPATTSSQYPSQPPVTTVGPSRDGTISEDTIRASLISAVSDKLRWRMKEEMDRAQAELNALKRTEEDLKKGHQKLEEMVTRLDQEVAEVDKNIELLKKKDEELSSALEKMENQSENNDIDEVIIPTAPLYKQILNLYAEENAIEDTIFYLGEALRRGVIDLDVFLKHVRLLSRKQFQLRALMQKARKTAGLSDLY
How it was run: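 Fluorescence polarization of 50 nM FITC-PTAP peptide bound to 10 uM Tsg101 binding domain was read after 20 min room-temperature incubation with compounds, in 10 mM HEPES pH 7.5, 0.15 M NaCl, 0.01% Tween 20.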

[12] = qHTS Validation Assay to Find Inhibitors of Chronic Active B-Cell Receptor Signaling (AID 485345; active = well fitted curve in the direction sought with a large enough effect in the main read-out, with a control signal flat, not every such curve was filed as active; also: potency is read from the fitted curve at half-maximal effect)
How it was run: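 TMD8 ABC-DLBCL cells with dox-inducible green luciferase–IκBα fusion and red native luciferase; compounds 46 uM–3 nM, 4 h at 37C with doxycycline in 0.5% FBS IMDM. Green/red ratio normalized to basal and 10 uM MG-132.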

[13] = target: Beta-2 adrenergic receptor (Homo sapiens) (UniProt P07550); experiment: qHTS validation assay of beta-arrestin-biased ligands of beta2-adrenergic receptor (AID 485366)
Sequence of Beta-2 adrenergic receptor (Homo sapiens) (P07550 whole entry, looked up): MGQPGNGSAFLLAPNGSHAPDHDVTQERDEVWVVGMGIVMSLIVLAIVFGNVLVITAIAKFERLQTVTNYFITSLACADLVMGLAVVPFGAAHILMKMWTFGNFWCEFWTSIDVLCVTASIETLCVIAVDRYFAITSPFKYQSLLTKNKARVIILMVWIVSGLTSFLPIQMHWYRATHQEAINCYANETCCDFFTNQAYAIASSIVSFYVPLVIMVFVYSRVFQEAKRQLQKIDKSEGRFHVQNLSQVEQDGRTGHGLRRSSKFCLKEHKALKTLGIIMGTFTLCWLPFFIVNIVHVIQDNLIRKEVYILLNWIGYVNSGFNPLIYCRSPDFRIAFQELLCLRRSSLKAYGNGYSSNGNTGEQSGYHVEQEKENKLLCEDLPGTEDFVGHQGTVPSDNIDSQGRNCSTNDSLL
How it was run: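 Arrestin-recruitment (Tango) reporter: ligand-bound beta2-AR recruits beta-arrestin, releasing tTA, which upregulates luciferase. Titrations of up to 46 microM incubated 18 hr at 37 degrees C before luminescent readout.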

[14] = target: ATP-dependent 6-phosphofructokinase (Trypanosoma brucei brucei) (UniProt O15648); experiment: qHTS Validation Assay to Find Inhibitors of T. brucei phosphofructokinase (AID 485368)
Sequence of ATP-dependent 6-phosphofructokinase (Trypanosoma brucei brucei) (O15648 whole entry, looked up): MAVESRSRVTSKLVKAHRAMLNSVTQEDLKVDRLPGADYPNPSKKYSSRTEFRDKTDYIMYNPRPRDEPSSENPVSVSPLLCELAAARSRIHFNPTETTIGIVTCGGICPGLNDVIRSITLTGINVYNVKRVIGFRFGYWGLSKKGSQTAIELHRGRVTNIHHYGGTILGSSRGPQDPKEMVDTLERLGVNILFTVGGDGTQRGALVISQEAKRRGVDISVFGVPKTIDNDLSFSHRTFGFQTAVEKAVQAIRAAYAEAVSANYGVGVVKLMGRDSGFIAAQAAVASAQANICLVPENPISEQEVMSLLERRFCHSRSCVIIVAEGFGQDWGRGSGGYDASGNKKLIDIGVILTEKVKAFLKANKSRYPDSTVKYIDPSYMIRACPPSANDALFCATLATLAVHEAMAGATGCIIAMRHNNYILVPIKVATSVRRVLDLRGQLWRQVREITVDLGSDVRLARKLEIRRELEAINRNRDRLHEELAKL
How it was run: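 Steps: substrate mix (0.5 mM F6P, 0.1 mM ATP, MgCl2, TEA pH 8.0); compound; 1.25 nM T. brucei PFK; 45 min RT; ATP depletion 10 min; ADP-to-ATP detection 10 min; luminescence read; curve fitting and classification.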

[15] = Quantitative high throughput screen for delayed death inhibitors of the malarial parasite plastid, 96 hour incubation (AID 488745); also: nearly all actives have a fitted effect of over 70% in size; also: potency is read from the fitted curve at half-maximal effect
How it was run: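 P. falciparum carrying an integrated firefly luciferase reporter, grown in erythrocytes (2% hematocrit, 0.1% parasitemia final) in RPMI 1640/0.5% Albumax, was exposed to compound for 96 h (two generations) at 37 C, 5% CO2. Luminescence decrease indicated growth inhibition.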

[16] = Quantitative high throughput screen for delayed death inhibitors of the malarial parasite plastid, 48 hour incubation (AID 488752); also: nearly all actives have a fitted effect of over 65% in size; also: potency is read from the fitted curve at half-maximal effect
How it was run: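 Erythrocytes infected with P. falciparum carrying an integrated firefly luciferase reporter (2% hematocrit, 0.1% parasitemia final) were exposed to compounds in RPMI 1640/0.5% Albumax for 48 h at 37 C, 5% CO2. Growth inhibition was scored as reduced luminescence.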

[17] = target: RecQ-like DNA helicase BLM (Homo sapiens) (UniProt P54132); experiment: qHTS Validation Assay for Inhibitors of Bloom's syndrome helicase (BLM) (AID 2364)
How it was run: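 BLM 50 nM in 25 mM Tris-HCl pH 8.0, 5 mM NaCl, 2 mM MgCl2, 1 mM DTT, 0.01% Tween-20, 2.5 ug/ml poly(dI-dC); 15 min cpd preinc, RT. Start: 200 nM forked DNA + 2 mM ATP (final). TAMRA read, 2 reads 2 h apart.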

[18] = Validation screen for small molecules that induce DNA re-replication in MCF 10A normal breast cells (AID 463097); also: nearly all actives have a fitted effect of over 60% in size; also: potency is read from the fitted curve at half-maximal effect
How it was run: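 Read-out is Hoechst total nuclear intensity by fluorescence scanning imager, flagging increased high-DNA-content nuclei. Compounds were incubated with MCF 10A cells for 48 hr (37 C, 5% CO2) before 40 min staining.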

[19] = Cytometry Cell-Based qHTS for Inhibitors of the mTORC1 Signaling Pathway in MEF cells (AID 2668); also: potency is read from the fitted curve at half-maximal effect
How it was run: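 Phospho-rpS6 (Ser235/236) immunofluorescence over PI signal, scored as % positive cells using thresholds from 7.5 nM rapamycin and DMSO wells, after 24 h compound exposure of WT-Tsc2-rescued Tsc2-/-, p53-/- MEFs. PI cell count recorded for viability.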

Measured: Potency

N[C@@H](Cc1c[nH]c2ccc(O)cc12)C(=O)O
inactive: [1]

Cn1c(=O)c2c(ncn2C)n(C)c1=O
inactive: [1]

NC(=O)NO
not listed: [1] | [17] | [18] | [19]
inactive: all other assays above

CNCCCC12CCC(c3ccccc31)c1ccccc12
active: [2] 5.01 µM | [8] 0.521 µM
not listed: [1] | [3] | [6] | [12] | [15] | [19]
inactive: all other assays above

CN1CCN2c3ccccc3Cc3ccccc3C2C1 (stereo not drawn)
active: [2] 5.62 µM | [3] 12.6 µM
not listed: [1] | [14] | [17] | [19]
inactive: all other assays above

O=C(c1ccc(OCCN2CCCCC2)cc1)c1c(-c2ccc(O)cc2)sc2cc(O)ccc12
active: [2] 3.16 µM | [3] 3.16 µM | [18] 11.2 µM | [12] 20.6 µM
inactive: [5] | [7] | [9] | [10] | [11] | [13]

CC12CC3CC(C)(C1)CC(N)(C3)C2
active: [2] 2.24 µM
not listed: [1] | [3] | [13] | [17] | [18] | [19]
inactive: all other assays above

OCCN(CCO)c1nc(N2CCCCC2)c2nc(N(CCO)CCO)nc(N3CCCCC3)c2n1
inactive: [5] | [6] | [7] | [8] | [19] | [10] | [14]
active: [2] 2.82 µM | [3] 3.55 µM | [15] 10.4 µM | [16] 9.28 µM

CCOC(=O)C(C)(C)Oc1ccc(Cl)cc1
not listed: [1] | [4] | [13] | [14] | [19]
inactive: all other assays above

CCCCc1oc2ccccc2c1C(=O)c1cc(I)c(OCCN(CC)CC)c(I)c1
inactive: [5] | [6] | [7] | [9] | [10] | [11] | [12] | [13]
active: [2] 2.24 µM | [3] 3.98 µM | [8] 13.1 µM | [15] 8.28 µM | [16] 9.28 µM

CN1C(C(=O)Nc2ccccn2)=C(O)c2ccccc2S1(=O)=O
active: [2] 10 µM
not listed: [1] | [12] | [13] | [14] | [17] | [18] | [19]
inactive: all other assays above

O=C(Nc1ccc([N+](=O)[O-])cc1Cl)c1cc(Cl)ccc1O
active: [2] 0.794 µM | [3] 0.794 µM | [8] 2.07 µM | [19] 1.17 µM | [18] 0.316 µM
inactive: [5] | [6] | [7] | [9] | [10] | [11] | [13] | [14]

Cc1cn([C@H]2C=C[C@@H](CO)O2)c(=O)[nH]c1=O
not listed: [1] | [14] | [15] | [17] | [19]
inactive: all other assays above

CC(C)Cc1ccc(C(C)C(=O)O)cc1 (stereo not drawn)
not listed: [1] | [9] | [17] | [19]
inactive: all other assays above

Clc1ccccc1C(c1ccccc1)(c1ccccc1)n1ccnc1
active: [2] 0.355 µM | [3] 0.316 µM | [15] 1.17 µM | [16] 1.04 µM
not listed: [1] | [4] | [14] | [17] | [18] | [19]
inactive: all other assays above

Nc1ccn([C@H]2CC[C@@H](CO)O2)c(=O)n1
not listed: [1] | [17] | [18] | [19]
inactive: all other assays above
